Measurements from PubChem BioAssay (NCI).
Compounds without any hit were thinned out: in the full panel of roughly 79,000, 15% have a hit. Rule as the data show it: active = growth inhibition above about 70%; inactive = the rest.

What was measured:
[1] = NCI Yeast Anticancer Drug Screen. Data for the rad50 strain (AID 155);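 also: 0% = growth of vehicle-only cultures of the same strain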; settings: S. cerevisiae rad50 strain growth inhibition; at 50.0 µM; hits give high values
Summary of the method: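 Compounds were tested on a yeast strain with an engineered DNA damage repair alteration; the reported value is growth inhibition normalised to vehicle treatment.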

[2] = NCI Yeast Anticancer Drug Screen. Data for the mec2-1 strain (AID 157); settings: S. cerevisiae mec2-1 strain, at 50.0 µM, hits give high values
Summary of the method: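 Vehicle-treated cultures served as reference for growth inhibition of compound-exposed mec2-1 yeast.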

[3] = NCI Yeast Anticancer Drug Screen. Data for the sgs1 mgt1 strain (AID 161);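 also: 0% = growth of cultures given vehicle only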; settings: S. cerevisiae sgs1 mgt1 strain, at 50.0 µM, hits give high values
Summary of the method: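 Read-out: growth inhibition vs vehicle controls. Cells: mutant yeast strain deficient in DNA damage repair.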

[4] = NCI Yeast Anticancer Drug Screen. Data for the cln2 rad14 strain (AID 165);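 also: 0% = growth equal to vehicle treated cultures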; settings: S. cerevisiae cln2 rad14 strain, at 50.0 µM, hits give high values
Summary of the method: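 Each compound was tested on cln2 rad14 yeast. Inhibition of growth was calculated against vehicle-exposed controls.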

[5] = NCI Yeast Anticancer Drug Screen. Data for the bub3 strain (AID 167); settings: S. cerevisiae bub3 mutant strain, at 50.0 µM, hits give high values
Summary of the method: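 Growth of a checkpoint-deficient yeast mutant is measured after compound exposure. Values represent inhibition relative to vehicle.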

[6] = NCI Yeast Anticancer Drug Screen. Data for the mlh1 rad18 strain (AID 175); settings: S. cerevisiae mlh1 rad18 strain growth inhibition; at 50.0 µM; hits give high values
Summary of the method: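 Vehicle-treated cultures served as the reference for growth inhibition in a yeast strain carrying DNA damage repair alterations exposed to each compound.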

Measured: growth inhibition

Cl[Si]1(Cl)Oc2ccccc2O[Si](Cl)(Cl)Oc2ccccc2O1
inactive: [1] 16.2% | [2] 10.6% | [3] 8.35% | [4] 28.6% | [5] 3.7% | [6] 10.2%

Cc1nc2sc(CCl)nn2c(=O)c1Cl
inactive: [1] 16.1% | [2] 34% | [3] 14.6% | [4] 17.9% | [5] 21.2% | [6] 10.8%

CC1CCc2nc(N)nc(CC3CC(=O)NC(=O)C3)c2C1 (stereo not given)
inactive: [1] -2.75% | [2] -5.65% | [3] -8.7% | [4] -45.5% | [5] -12.8% | [6] -3.2%

COc1ccc2nc3c(=O)[nH]c(=O)nc-3n(CC(O)C(O)C(O)CO)c2c1 (stereo not given)
inactive: [1] 24.9% | [2] 6.9% | [3] 16.1% | [4] 25.3% | [5] 10.9% | [6] 34.2%

CCCCCC#CC(=O)OC
inactive: [1] -14.8% | [2] 1.45% | [3] -17.4% | [4] 9.95% | [5] -2.2% | [6] 2.75%

CC(=O)C1C(=O)C(=O)N(Cc2ccccc2)C1=O (stereo not given)
inactive: [1] -20.4% | [2] -13.8% | [3] -27.4% | [4] -19.3% | [5] -7.4% | [6] -19.6%

Cc1[nH]c(=O)c2oc3cc4ccccc4cc3c2c1C(=O)O
inactive: [1] -14.6% | [2] -29.9% | [3] -24.1% | [4] -44.1% | [5] -30.7% | [6] -19.1%

O=C(O)COc1cccc([N+](=O)[O-])c1
inactive: [1] 3% | [2] -10.3% | [3] -9.9% | [4] -62.5% | [5] -5% | [6] -17.4%

Cc1ccc2c(c1)-c1c3c(nn1C)-c1ccccc1SC3O2 (stereo not given)
inactive: [1] -0.35% | [2] -7.75% | [3] -13.1% | [4] -3.6% | [5] -5.75% | [6] 9.15%

O=C1c2cc3c(-c4ccccc4)oc(-c4ccccc4)c3cc2C(=O)c2c(O)ccc(O)c21
inactive: [1] 1.2% | [2] -7.15% | [3] -20.6% | [4] -4.7% | [5] -5.75% | [6] 5.5%

COc1ccc(NC(N)=O)cc1
inactive: [1] 12.2% | [2] -16.4% | [3] 0.05% | [4] -1.25% | [5] -6.35% | [6] 10.4%

O=C(Nc1ccccc1SC(=O)OCc1ccccc1)OCc1ccccc1
inactive: [1] 30.2% | [2] 4.8% | [3] 11.6% | [4] 38.6% | [5] 1.95% | [6] 1.3%

CC(C)CCc1n[nH]c(=O)n1/N=C\c1ccccc1
inactive: [1] -4.25% | [2] -9.35% | [3] -0.05% | [4] -10.6% | [5] 19.1% | [6] 26.6%

O=C1OCCC2(CCN(Cc3ccccc3)CC2)O1
inactive: [1] 11.2% | [2] 9.35% | [3] 25.4% | [4] -0.3% | [5] -1.45% | [6] 24.3%

OCc1ccccc1CO
inactive: [1] -19.6% | [2] -15% | [3] -9.25% | [4] 13.3% | [5] -3.75% | [6] 3.15%

COc1ccc(N(C)C(=S)c2ccccc2)cc1
inactive: [1] -49.5% | [2] -11.7% | [3] -15.4% | [4] -37.5% | [5] 0.45% | [6] -10.9%

CC(C)(C)c1ccc(SCC#CCOc2ccc(Cl)cc2)cc1
inactive: [1] -6.2% | [2] 4.2% | [3] -4.8% | [4] -23.6% | [5] -7.3% | [6] -20.4%

COC(=O)c1c2c(cc3nc4ccccc4nc13)OCO2
inactive: [1] 26.4% | [2] 9.75% | [3] 12.8% | [4] -1.8% | [5] 16.9% | [6] 21.6%

CCOc1cc2c(cc1C/C=C/c1ccc(OC)cc1)OCO2
inactive: [1] 26.4% | [2] 12.6% | [3] 37.4% | [4] -0.75% | [5] 41.8% | [6] 5.05%

CCOC(=O)Oc1ccc(C(=O)Oc2cc(Cl)c(Cl)cc2Cl)cc1OC
inactive: [1] 3.9% | [2] 4.7% | [3] 3.25% | [4] 18% | [5] -13.9% | [6] 7%

ClC(=Nc1cccc(Cl)c1)C(Cl)=Nc1cccc(Cl)c1
inactive: [1] -6.5% | [2] -1.7% | [3] -2.05% | [4] 12.6% | [5] 6.45% | [6] 1.15%

Cc1ccsc1/C=N/Nc1cc(C)c2ccccc2n1
inactive: [1] 41.4% | [2] -6.25% | [3] 40% | [4] 35.8% | [5] 26.6% | [6] 16.2%

CC(C)CCNC(=O)CS(=O)(=O)c1ccc(N)cc1
inactive: [1] -2.15% | [2] -3.05% | [3] -11.9% | [4] -34.2% | [5] -23.1% | [6] -8.55%

CC(=O)NCS(=O)(=O)O
inactive: [1] -25.3% | [2] -13.4% | [3] -0.9% | [4] -34% | [5] -12.3% | [6] -9.55%

CN=C(N)SCCCSC(N)=NC
inactive: [1] 17.6% | [2] 14% | [3] 28% | [4] 30.7% | [5] 15.6% | [6] 8.5%

O=C(O)C1CC(O)c2ccccc2C1c1ccccc1 (stereo not given)
inactive: [1] -2.65% | [2] -1.15% | [3] -11.4% | [4] 22.6% | [5] 5.1% | [6] -17.3%

O=[N+]([O-])c1ccc(/C=N\N=P(c2ccccc2)(c2ccccc2)c2ccccc2)cc1
inactive: [1] -6.25% | [2] 3.25% | [3] 12.8% | [4] 1.9% | [5] -4.65% | [6] -3.85%

NC(=O)CC(N)C(=O)OCc1ccc([N+](=O)[O-])cc1 (stereo not given)
inactive: [1] -12.7% | [2] 0% | [3] -3.45% | [4] -11.2% | [5] -5.95% | [6] -11.3%

NC1=NOC(=O)C1c1ccccc1 (stereo not given)
inactive: [1] -19.1% | [2] -45.3% | [3] -10.2% | [4] 2.55% | [5] -9.5% | [6] -19.8%

Oc1ccc(Br)cc1CNC1CCCCC1
inactive: [1] 58.5% | [2] 31.8% | [3] 61.1% | [4] -9.9% | [5] 27.1% | [6] 24.1%

O=C(C(c1ccccc1)C(C(=O)N(Cc1ccccc1)Cc1ccccc1)c1ccccc1)N(Cc1ccccc1)Cc1ccccc1 (stereo not given)
inactive: [1] -44.8% | [2] 7% | [3] -18.9% | [4] -14.3% | [5] -1.35% | [6] 28.3%

COc1ccc(CCNC(=O)c2cccc(Cl)c2)cc1OC
inactive: [1] -7.05% | [2] -28.9% | [3] -23.1% | [4] -44.6% | [5] -22% | [6] -12.2%

O=C1CCCC(=O)c2c(O)ccc(O)c21
inactive: [1] 4.4% | [2] -4.15% | [3] 9.5% | [4] -3.4% | [5] 10.7% | [6] 5.65%

Cc1c(N=Nc2cccc(Cl)c2Cl)c(-c2ccccc2)nn1C(=S)S
inactive: [1] 53.8% | [2] 42.6% | [3] 55.9% | [4] 35.6% | [5] 24.6% | [6] 28.2%

CC1CS(=O)(=O)O1 (stereo not given)
inactive: [1] -4.45% | [2] -6.75% | [3] -18.6% | [4] 9.5% | [5] 10.3% | [6] 6.8%

CCOC12CC(OC(=O)N1)C(C)C1OC1(C)C(OC(=O)C(C)N(C)C(C)=O)CC(=O)N(C)c1cc(cc(OC)c1Cl)C/C(C)=C/C=CC2OC (stereo not given)
inactive: [1] -21.1% | [2] -29.6% | [3] -30.9% | [4] -0.4% | [5] -20.4% | [6] -5.25%

COC(=O)c1cc2ccccc2n1C
inactive: [1] -25.7% | [2] -45.6% | [3] -30.9% | [4] 16.1% | [5] -6.95% | [6] -8.15%

CN(Nc1ccnc(=O)[nH]1)c1ccccc1
inactive: [1] -35.9% | [2] -11.2% | [3] -11% | [4] -23.6% | [5] -2.7% | [6] 8.8%

COc1ccc2c(c1)C1(C)CCCC(C)(CN=C=O)C1CC2 (stereo not given)
inactive: [1] 3.55% | [2] 14.4% | [3] -4.75% | [4] 4.8% | [5] -11.9% | [6] -1.95%

Cc1cc(=O)n(Cc2ccccc2)n1-c1ccccc1
inactive: [1] -11% | [2] 12.8% | [3] -0.4% | [4] 9.4% | [5] 1.2% | [6] -17%
